Laboratory results taken from PubChem BioAssay (EPA / NIEHS).
Several values for one entry are separate records, joined by “and”; a condition that tells them apart may be missing. Identical values can stand only once. Inconclusive results are not listed. Some compounds were tested as several samples or in several runs, with calls that do not always agree. Activity calls are given as the source filed them. Rule for the calls, unless noted: active = hit-call score of the fitted dose curve at least 0.9, where 1 is the maximum; inactive = score below 0.9.

Experiments:
[1] = CCTE_Shafer_MEA_dev_correlation_coefficient_mean: CCTE's Neural Network Formation Assay for Mean Correlation Coefficient, Shafer Lab (AID 2284093);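 for AC50: well mean pairwise spike train correlation integrated as AUC over recording days 5 to 12; potency fitted for loss of correlation relative to DMSO vehicle wells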
Method in brief: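 Read-out: well-mean correlation coefficient of spike trains between electrode pairs, collapsed over four recording days as trapezoidal area-under-the-curve. Developing rat cortical neuron networks grown on MEAs received test chemical continuously from plating.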

[2] = IUF_NPC1b_proliferation_BrdU_72hr: Leibniz Research Institute for Environmental Medicine (IUF) 72-hour Neural Progenitor Cell Bromodeoxyuridine (BrdU) Proliferation Assay (NPC1b) (AID 2284207)
Method in brief: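 Luminescent BrdU ELISA measured DNA synthesis during the last 16 h of a 72 h exposure of primary human neural progenitor spheres grown with EGF and FGF. Signal was fitted relative to DMSO controls.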

[3] = IUF_NPC1a_proliferation_area_72hr: Leibniz Research Institute for Environmental Medicine (IUF) 72-hour Neural Progenitor Cell Proliferation Area Assay (NPC1a) (AID 2284208)
Method in brief: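 Read-out: increase in sphere area over 72 h by automated phase-contrast imaging, fitted in positive direction versus DMSO baseline. One hNPC sphere (0.25-0.35 mm) per well in EGF/FGF medium; growth-factor withdrawal served as positive control.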

[4] = IUF_NPC1_viability_72hr: Viability Assessment at 72 hours in the Leibniz Research Institute for Environmental Medicine (IUF) Neural Progenitor Cell Proliferation Assay (NPC1) (AID 2284209)
Method in brief: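 Spheres of primary human neural progenitors were plated singly in proliferation medium and treated for 72 h. Mitochondrial reduction of resazurin was then measured by fluorescence and analysed against DMSO controls.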

[5] = CCTE_Mundy_HCI_Cortical_Synap_Neur_Matur_NeuriteSpotCountPerNeuriteLength: CCTE's Synaptogenesis and Neurite Maturation Assay in rat cortical cells for Neurite Spot Count per Neurite Length, Mundy Lab (AID 2284210)
Method in brief: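 Read-out: synaptophysin puncta counted along MAP2-stained neurites, normalised to neurite length, by automated high-content imaging. Rat cortical cells; AraC DIV 5; chemical dosing DIV 7; termination DIV 12. DMSO baseline.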

[6] = CCTE_Mundy_HCI_Cortical_Synap_Neur_Matur_BPCount: CCTE's Synaptogenesis and Neurite Maturation Assay in rat cortical cells for Branch Point Count, Mundy Lab (AID 2284211)
Method in brief: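 HCI read-out of branch points from MAP2/synaptophysin/Hoechst immunofluorescence; rat cortical cultures, AraC DIV 5, dosing DIV 7, fixed DIV 12; fit in positive direction vs DMSO baseline.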

[7] = CCTE_Mundy_HCI_Cortical_NOG_NeuriteCount: CCTE's Neurite Outgrowth Assay in rat cortical cells for Neurite Count, Mundy Lab (AID 2284212);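 note: cells fixed about two days after chemical exposure began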
Method in brief: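 Rat cortical primary cells; compound added 2 h post-plating, 1/10 dilution of working solution. Anti-betaIII-tubulin/AF488 ICC; ArrayScan neurite count vs DMSO.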

[8] = CCTE_Mundy_HCI_Cortical_NOG_NeuriteLength: CCTE's Neurite Outgrowth Assay in rat cortical cells for Neurite Length, Mundy Lab (AID 2284213)
Method in brief: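 First, rat primary cortical cells were plated and, 2 h later, given test chemical as a 1/10 dilution. Finally, βIII-tubulin immunostaining enabled automated imaging of neurite length.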

[9] = CCTE_Mundy_HCI_Cortical_Synap_Neur_Matur_NeuriteLength: CCTE's Synaptogenesis and Neurite Maturation Assay in rat cortical cells for Neurite Length, Mundy Lab (AID 2284214)
Method in brief: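 Cultures of rat primary cortical cells received chemical at DIV 7 and were fixed at DIV 12, after glial arrest with AraC at DIV 5. Neurite length was measured by automated imaging of MAP2 immunofluorescence.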

[10] = CCTE_Mundy_HCI_Cortical_Synap_Neur_Matur_NeuriteSpotCountPerNeuron: CCTE's Synaptogenesis and Neurite Maturation Assay in rat cortical cells for Neurite Spot Count per Neuron Count, Mundy Lab (AID 2284215)
Method in brief: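 Rat primary cortical cells received AraC at DIV 5, then chemicals with a media change at DIV 7, and were fixed at DIV 12. Synaptophysin puncta on MAP2-stained neurites per neuron were counted by high-content imaging, fitted relative to DMSO.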

[11] = CCTE_Mundy_HCI_Cortical_Synap_Neur_Matur_SynapseCount: CCTE's Synaptogenesis and Neurite Maturation Assay in rat cortical cells for Synapse Count, Mundy Lab (AID 2284218)
Method in brief: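 Cells were plated, allowed 2 hr to attach, treated with AraC at DIV 5, then exposed to chemicals from DIV 7 until DIV 12. After fixation and MAP2/synaptophysin immunolabelling, synapses per neuron were quantified by automated imaging against DMSO.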

[12] = CCTE_Mundy_HCI_Cortical_Synap_Neur_Matur_NeuriteCount: CCTE's Synaptogenesis and Neurite Maturation Assay in rat cortical cells for Neurite Count, Mundy Lab (AID 2284222);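 for outcome: exposure from day 7 to day 12 in vitro with readout at day 12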
Method in brief: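 Chemical exposure runs DIV 7–12 in rat cortical cultures, glia suppressed by AraC at DIV 5; measurement is at DIV 12. Imaging-derived neurite counts are fitted against DMSO baseline.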

[13] = CCTE_Mundy_HCI_Cortical_Synap_Neur_Matur_CellBodySpotCount: CCTE's Synaptogenesis and Neurite Maturation Assay in rat cortical cells for Cell Body Spot Count, Mundy Lab (AID 2284223)
Method in brief: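 Rat primary cortical cultures received AraC at DIV 5 to arrest glia, were dosed with chemical at DIV 7 with media change, and were fixed at DIV 12 (288.33 h). Synaptophysin puncta on MAP2-positive cell bodies per neuron were counted by high-content imaging versus DMSO.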

[14] = TAMU_PeakParms_SingleDonor1434_Chronotropy: Texas A&M University (TAMU) 1.5-hr Human Induced Pluripotent Stem Cell (iPSC)-derived Cardiomyocytes Calcium (Ca+2) Flux Assay for Cardiotoxicity: Chronotropy (changes in peak frequency) (AID 2284217); details: actives raise or lower the signal
Method in brief: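 Beat frequency of single-donor iPSC cardiomyocytes was recorded through a calcium-sensitive dye 1.5 hours after exposure to four concentrations up to 100 uM. An EC05 point of departure was derived.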

[15] = UKN2_HCS_IMR90_neural_migration: University of Konstanz (UKN) Leist Lab Neural Crest Cell Migration Assay in human induced IMR90 Pluripotent Stem Cells (UKN2) (AID 2284204); details: actives raise or lower the signal
Method in brief: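 Stopper-exclusion migration (cMINC), human iPSC-derived neural crest cells; N2-S + EGF/FGF; compound added 24 h post-stopper removal, 24 h exposure. Readout: calcein-AM/Hoechst 30 min, HCS fluorescence imaging; bidirectional fitting, DMSO baseline.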

[16] = UKN4_HCS_LUHMES_neurite_outgrowth: University of Konstanz (UKN) Leist Lab Neurite Outgrowth Assay in human LUHMES cells (UKN4) (AID 2284206); details: actives raise or lower the signal
Method in brief: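 Human LUHMES cells were differentiated for two days, replated and treated with chemicals for 24 h. Neurite outgrowth was quantified as calcein-stained neurite area by HCS imaging, fitted bidirectionally relative to DMSO.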

[17] = CCTE_Mundy_HCI_hN2_NOG_NeuriteCount: CCTE's Neurite Outgrowth Assay in human hN2 cells for Neurite Count, Mundy Lab (AID 2284219; active = hit-call score of the fitted dose curve at least 0.9, where 1 is the maximum)
Method in brief: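 In this morphology assay, hNP1-derived neurons received test chemical 2 h post-plating and were fixed two days later in warm paraformaldehyde/sucrose containing Hoechst 33342. Neurites, labelled by rabbit anti-βIII-tubulin (1:800) and Alexa Fluor-488 (1:500), were counted automatically.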

[18] = CCTE_Mundy_HCI_hN2_NOG_NeuriteLength: CCTE's Neurite Outgrowth Assay in human hN2 cells for Neurite Length, Mundy Lab (AID 2284220; active = hit-call score of the fitted dose curve at least 0.9, where 1 is the maximum)
Method in brief: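 Read-out is neurite length from high-content imaging of βIII-tubulin/Alexa Fluor-488-labelled neurons, referenced to DMSO controls.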

[19] = CCTE_Mundy_HCI_hN2_NOG_NeuronCount: CCTE's Neurite Outgrowth Assay in human hN2 cells for Neuron Count, Mundy Lab (AID 2284221; active = hit-call score of the fitted dose curve at least 0.9, where 1 is the maximum)
Method in brief: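 Read-out is the number of betaIII-tubulin-positive neurons imaged by automated high-content analysis, with DMSO as negative control.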

Q: Which outcome [1] does the source give for `CN/C(=N\[N+](=O)[O-])NCc1cnc(Cl)s1` here?
A: The outcome was “inactive”.

Q: What about the outcome [2] of the same compound?
A: The outcome was “inactive”.

Q: What about the outcome [3] of the same compound?
A: Its outcome is “inactive”.

Q: What about the outcome [4] of the same compound?
A: Its outcome is “inactive”.

Q: What about the outcome [5] of the same compound?
A: The outcome was “inactive”.

Q: What about the outcome [6] of the same compound?
A: Its outcome is “inactive”.

Q: And the outcome [7]?
A: The outcome was “inactive”.

Q: And the outcome [8]?
A: The outcome was “inactive”.

Q: And the outcome [9]?
A: The outcome was “inactive”.

Q: And the outcome [10]?
A: The outcome was “inactive”.

Q: And the outcome [11]?
A: Its outcome is “inactive”.

Q: And the outcome [12]?
A: Its outcome is “inactive”.

Q: What about the outcome [13] of the same compound?
A: The outcome was “inactive”.

Q: With `CCCCC(C#N)(Cn1cncn1)c1ccc(Cl)cc1` (configuration not stated) as the compound, how does the outcome [14] read?
A: Its outcome is “inactive”.

Q: Which results are given for `CC1(C)C(C=C(Cl)Cl)C1C(=O)OC(C#N)c1cccc(Oc2ccccc2)c1` (configuration not stated)?
A: AC50 [1]: 3.6 µM (active); outcome [1]: inactive; outcome [2]: inactive; outcome [3]: inactive; outcome [4]: inactive; outcome [5]: inactive; AC50 [6]: 0.00451 µM (active); outcome [7]: inactive; outcome [8]: inactive; outcome [9]: inactive; outcome [10]: inactive; outcome [11]: inactive; outcome [12]: inactive; outcome [13]: inactive

Q: Which results are given for `CC(C)(C)C(=O)C(Oc1ccc(Cl)cc1)n1cncn1` (configuration not stated)?
A: AC50 [1]: 41.6 µM (active); outcome [15]: inactive; AC50 [2]: 513 nM (active); outcome [3]: inactive; outcome [4]: inactive; outcome [5]: inactive; AC50 [6]: 9.82 µM (active); outcome [7]: inactive; outcome [8]: inactive; AC50 [9]: 7.05 µM (active); AC50 [10]: 7.48 µM (active); AC50 [11]: 6.09 µM (active); AC50 [12]: 12.8 µM (active); outcome [13]: inactive

Q: For `CS(=O)(=O)c1cc(C(F)(F)F)ccc1C(=O)c1cnoc1C1CC1`, which outcome [1] is on record?
A: Its outcome is “inactive”.

Q: What about the outcome [15] of the same compound?
A: The outcome was “inactive”.

Q: What about the outcome [2] of the same compound?
A: The outcome was “inactive”.

Q: What about the outcome [3] of the same compound?
A: Its outcome is “inactive”.

Q: What about the outcome [4] of the same compound?
A: The outcome was “inactive”.

Q: What about the outcome [5] of the same compound?
A: The outcome was “inactive”.

Q: And the outcome [6]?
A: The outcome was “inactive”.

Q: What about the outcome [7] of the same compound?
A: The outcome was “inactive”.

Q: And the outcome [8]?
A: Its outcome is “inactive”.

Q: And the outcome [9]?
A: Its outcome is “inactive”.

Q: What about the outcome [10] of the same compound?
A: Its outcome is “inactive”.

Q: And the outcome [11]?
A: The outcome was “inactive”.

Q: What about the outcome [12] of the same compound?
A: Its outcome is “inactive”.

Q: And the outcome [13]?
A: Its outcome is “inactive”.

Q: With `CCOP(=O)(OCC)Oc1nc(Cl)c(Cl)cc1Cl` as the compound, how does the AC50 [1] read?
A: The AC50 was 5.46 µM (active) and 7.1 µM (active).

Q: What about the outcome [1] of the same compound?
A: Its outcome is “inactive”.

Q: And the outcome [15]?
A: Its outcome is “inactive”.

Q: What about the outcome [16] of the same compound?
A: The outcome was “inactive”.

Q: And the outcome [2]?
A: The outcome was “inactive”.

Q: What about the AC50 [3] of the same compound?
A: Its AC50 is 8.27 µM (active).

Q: And the outcome [4]?
A: The outcome was “inactive”.

Q: What about the outcome [5] of the same compound?
A: Its outcome is “inactive”.

Q: What about the outcome [6] of the same compound?
A: Its outcome is “inactive”.

Q: And the outcome [7]?
A: Its outcome is “inactive”.

Q: What about the outcome [8] of the same compound?
A: Its outcome is “inactive”.

Q: What about the AC50 [9] of the same compound?
A: The AC50 was 16.2 µM (active).

Q: What about the outcome [9] of the same compound?
A: Its outcome is “inactive”.

Q: And the AC50 [10]?
A: Its AC50 is 9.92 µM (active).

Q: And the outcome [10]?
A: The outcome was “inactive”.

Q: What about the outcome [11] of the same compound?
A: The outcome was “inactive”.

Q: What about the AC50 [17] of the same compound?
A: Its AC50 is 50 µM (active).

Q: And the AC50 [18]?
A: The AC50 was 38.4 µM (active).

Q: What about the AC50 [19] of the same compound?
A: The AC50 was 50 µM (active).

Q: And the outcome [12]?
A: Its outcome is “inactive”.

Q: What about the outcome [13] of the same compound?
A: Its outcome is “inactive”.
